# Compound activity: PubChem, National Center for Advancing Translational Sciences (NCATS)
# Sampled rows, rich in hits. Any-hit rate of the full collection: about 2.9%.
# A549 viability – kills or reduces viability of A549 cells in Nrf2 counter-screen. 390,000 tested, 0.16% active. Potency, µM (doses to about 46 µM), for inactives: at the top dose activity change, negative = cytotoxicity, actives largely listed as inhibitors. AID 504648. A549 ARE-Fluc cells, CellTiter-Fluor viability, 18-24 h; note: % is set by controls: 0 for no effect and ±100 for the full control effect
#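 A549 ARE-Fluc cells in 5% FBS OPTI-MEM, 5000 cells/well, rested 2 h then exposed to compounds in concentration-response for 18-24 h at 37 °C. Viability by CellTiter-Fluor fluorescence (Ex 405/Em 525) after 30 min; luciferase luminescence (BugLite, 15 min, RT) read afterwards.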
# S2 tox – cell viability loss in ATXN counter-screen | S2 cells (HEK-293 line with an ATXN2-luciferase reporter) viability, CellTiter-Fluor protease fluorescence, 24 h | Potency, µM (top dose mostly 56.7 µM), actives largely listed as cytotoxic | 400,000 tested, 0.49% active | AID 651635; note: nearly all actives have a fitted effect of over 40% in size
# Nrf2 activator – activators of Nrf2 (ARE) signaling. 410,000 tested, 0.31% active. AID 624171. AREc32 ARE-luciferase reporter (MCF7-derived line), luminescence, 24 h. Potency, µM (titrated, usually from 46.1 µM), for the others: at the top dose activation, actives largely listed as activators; note: % of control where 0% means no effect; nearly all actives have a fitted effect of over 65% in size
#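 Steps: seed AREc32_Fluc cells (1000/well, 5% FBS OPTI-MEM); incubate overnight at 37 deg C; add 23 nL compound; incubate 24 hr; add Steady-Glo; hold 30 min RT; read luminescence.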
# ATXN2 expr inh – ATXN2 expression inhibition; HEK-293 ATXN2-luciferase reporter, luminescence, 24 h; Potency, µM (series often up to 57 µM), for the others: top-dose activity change, negative = inhibition, actives largely listed as inhibitors; 360,000 tested, 0.72% active; AID 1745845; note: % is set by controls: 0 for no effect and ±100 for the full control effect; nearly all actives have a fitted effect of over 55% in size
#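 qHTS (up to 57 uM final) was run with 24 h compound exposure of reporter cells at 37 °C. Each well was multiplexed: SteadyGlo luminescence measured ATXN2-luciferase expression after a fluorogenic Gly-Phe-AFC viability readout (25 uM final).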
# Nrf2 inh – Nrf2 pathway inhibition. A549 ARE-Fluc reporter, luciferase luminescence, 18-24 h. Potency, µM (series often up to 46 µM), inactives show at the highest dose activity change, negative = inhibition, usual class: inhibitors. 360,000 tested, 2.1% active; note: % is set by controls: 0 for no effect and ±100 for the full control effect; nearly all actives have a fitted effect of over 60% in size
#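 Quantitative HTS in A549 cells stably bearing an antioxidant response element-firefly luciferase construct. Inhibition of Nrf2-driven transcription was scored by luminescence after 18-24 h of compound exposure at 37 °C.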
# Numbers without * were called inactive; i = inactive; ? = inconclusive; nt = no result shown; ! = not active in a repeat; [ ] = dose if it differs, or a comment. Calls come from the whole dose curve; as a rule, active = well fitted curve in the direction sought with a large enough effect; inconclusive = small, poorly fitted or top-dose-only effect, or another doubt; inactive = no such curve, though single readings can be large; an effect the other way counts as inactive or inconclusive. Potency is the fitted concentration of half-maximal effect.
SMILES,A549 viability,S2 tox,Nrf2 activator,ATXN2 expr inh,Nrf2 inh
O=C(Nc1ccc(F)cc1F)c1ccc(-n2cnnc2)cc1,4%,i,1%,0%,nt
CN(C)CCCN(C(=O)/C=C/c1cccs1)c1nc2c(F)cccc2s1,-7%,?,?,?,4%
CCOC(=O)c1ccc(-c2ccc3ncnc(NCc4cccs4)c3c2)o1,?,nt,nt,nt,0%
O=C1C(=O)c2ccccc2C(O)=C1CCCCl,1%,nt,-6%,25µM*,-6%
Cc1ccc(S(=O)(=O)N(C)C)cc1NC(=O)c1cncc(Br)c1,-18%,i,-2%,?,12µM*
COc1cccc(CNC(=O)CN(c2ccc(C)cc2)S(=O)(=O)N(C)C)c1OC,7%,i,0%,2%,13%
Cc1cc(C(=O)COC(=O)c2ccccc2Br)c(C)n1CC1CCCO1 (configuration not stated),-3%,i,-2%,-24%,28%
COc1ccccc1-c1ccnc(-n2ncc(C(=O)NC3CCCN(Cc4ccccc4)C3)c2C)n1 (configuration not stated),nt,i,nt,nt,nt
CC(=NNC(=S)N1CCCCC1)c1ccccn1,nt,?,18%,nt,nt
COC(=O)C1=C[C@@H](C(=O)OC)C2C3=C(C(=O)[C@@]2(C)NC(=O)c2ccccc2)[C@H](C)n2c(=O)n(-c4ccccc4)c(=O)n2[C@@H]3C1 (some centres not stated),19%,nt,nt,nt,2%
Nc1c(C(=O)N2CCOCC2)sc2nc3c(cc12)CCC3,5%,i,0%,0%,6%
COC(=O)CCn1[nH]c(=O)c2ccccc2c1=O,9%,i,0%,-21%,-13%
COc1cccc(C(=O)NC(C)c2nnc3n2CCN(CC=C(C)C)CC3)c1 (configuration not stated),nt,i,nt,nt,nt
COc1ccc(OC)c(Nc2c3ccccc3nc3ccccc23)c1,?,14µM*,3%,11µM*,?
Cc1cccc(C(=O)N/N=C/c2ccc(OCC(=O)N3CCCCC3)cc2)c1,-2%,i,0%,15%,0%
O=[S+]([O-])(c1ccc2nsnc2c1)N1CCN([S+](=O)([O-])c2c(F)cccc2F)CC1,-2%,nt,nt,nt,0%
COc1ccc([N+](=O)[O-])cc1NCc1ccco1,-7%,i,11µM*,nt,?
CC1(c2nnc(-c3ccccc3)o2)CC(c2c(Cl)cccc2Cl)=NO1 (configuration not stated),-15%,i,0%,?,23µM*
Cc1[nH]n(-c2ccccc2)c(=O)c1C(=O)c1ccc(Cl)cc1,-24%,i,0%,-14%,16µM*
Cc1cccc(CS(=O)(=O)c2ncc(Cl)c(C(=O)Nc3nnc(C(C)C)s3)n2)c1,?,28µM*,-2%,-35%,1%
CCN(CC)CCSc1nnc2c3cc(C)ccc3n(Cc3ccccc3)c2n1,-17%,16µM*,7%,?,1%
Cc1ccc(C)c(NS(=O)(=O)c2ccc3c4c(cccc24)C(=O)N3)c1,-2%,nt,-5%,nt,18µM*
O=C(Nc1cc(C(F)(F)F)ccc1Cl)C(O)Cc1ccccc1 (configuration not stated),-7%,nt,nt,nt,7%
CCOc1ccccc1NC(=O)CSc1ncc2c(n1)-c1ccccc1N(CC)S2(=O)=O,16%,i,11%,-7%,25%
COc1ccccc1N1CCN(C(=O)c2cc3c(C)nc4ccccc4c3o2)CC1,-13%,?,0%,20µM*,?
SMILES,A549 viability,S2 tox,Nrf2 activator,ATXN2 expr inh,Nrf2 inh
Cc1ccc2nc(CNC(=O)c3cc(NC(=O)c4ccccc4)cc4ncn(C5CCCC5)c34)cn2c1,nt,i,nt,nt,nt
O=C(CSc1nc(=O)n(CCN2CCOCC2)c2c1CCC2)Nc1ccc(OC(F)(F)F)cc1,-1%,i,2%,-28%,18µM*
O=C(NCc1ccccn1)c1cnn(-c2ncc3c(n2)-c2ccccc2CC3)c1C1CC1,nt,i,nt,nt,nt
O=C(c1ccccc1)c1coc2c1C(=O)c1ccccc1C2=O,?,i,-1%,-1%,?
Cc1ccc(C(=O)n2nc(C)c(S(=O)(=O)N3CCCCCC3)c2C)cc1C,-1%,i,0%,14%,nt
Cc1ccc(Nc2nc(N)nc(CCl)n2)cc1,-4%,nt,?,11µM*,12%
CCc1cc2c(=O)[nH]c(-c3ccccn3)nc2s1,?,5.6µM*,?,?,?
CC1CCCN(S(=O)(=O)c2ccc(C(=O)Nc3ccccc3-c3nc4ccccc4[nH]3)cc2)C1 (configuration not stated),2%,i,0%,-14%,4%
N#Cc1nc(Nc2cc(F)cc(F)c2)c2ncn(CCCO)c2n1,-5%,nt,nt,nt,14%
CCc1c(C)nc2nncn2c1Nc1ccc(Cl)cc1,1%,nt,0%,nt,-20%
COC(=O)c1ccc2c(=O)n(CCCCCC(=O)N3CCN(c4cc(C)ccc4C)CC3)c(=O)[nH]c2c1,?,nt,3%,nt,nt
COc1ccc(/C=C2/CSC/C(=C/c3ccc(OC)c(OC)c3)C2=O)cc1OC,?,4µM*,22%,5.6µM*,5.2µM*
O=C(CSCc1cccc(Cl)c1)N/N=C/c1ccc(OCC(=O)N2CCCCC2)cc1,-2%,?,3%,-29%,18µM*
COc1ccc(NC(=O)Cn2c(=O)n(-c3ccc(C)c(C)c3)c(=O)c3c(C)c(C)sc32)cc1,-14%,?,2%,4%,0%[9.27 µM]
CCCCCn1c(=N)n(CC(O)COc2ccccc2OC)c2ccccc21 (configuration not stated),?,28µM*,-5%,28µM*!,-21%
Cc1nc(NC(C)c2ccccc2)c2c3c(sc2n1)CCC3 (configuration not stated),?,i,11%,-20%,?
CC1(C(=O)Nc2ccc3c(c2)OCO3)CCN1C(=O)CCc1ccc(Cl)cc1Cl (configuration not stated),nt,28µM*,5%,-7%,nt
CN(c1ccccc1)S(=O)(=O)c1cccc(NC(=O)c2nn(C)c(=O)c3ccccc23)c1,-2%,i,2%,nt,23µM*
CCOc1cc(CNCCO)cc(Br)c1OCc1ccc(Cl)cc1Cl,-3%,nt,-4%,20µM*,-9%
C/C(=N\O)[C@@H](C)NCC(C)(C)CN[C@H](C)/C(C)=N/O,nt,i,nt,-11%,nt
COc1cc(-n2nc(C)c3c2OC(N)=C(C#N)C3c2ccccc2)c(Cl)c(Br)c1O (configuration not stated),-6%,14µM*,26%,-9%,23%
O=S(=O)(c1ccccc1)c1nc(-c2ccc(F)cc2)oc1N1CCCCCC1,-12%,?,6%,-23%,26µM*
